Only some compounds are listed: those with a hit (about 5.4% of all), similar ones and a draw of the others.
PfM18AAP inh: PfM18AAP inhibitors, malaria aminopeptidase, primary screen, biochemical, QFRET, recombinant enzyme; M18 aspartyl aminopeptidase (Plasmodium falciparum 3D7); H-Glu-NHMec fluorogenic cleavage; inhibition, % at 7.35 µM; hit rate 1.2% among 290,000;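 active = inhibition above the campaign mean inhibition over all tested compounds plus 3 SD, cut at about 28% in these data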;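 note: 0% = plate median of test compound wells and 100% = 2 mM ZnCl2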
SMARCA2 activ: SMARCA2 (BRM) function activators, primary screen, cell-based, luminescence, high throughput; MG213 cells, MMTV-luciferase reporter, dexamethasone, overnight; activation, % at 9.1 µM; hit rate 1% among 370,000; AID 652017, 2013; in the data active = activation above about 7.8%;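 note: 0% = vehicle wells and 100% = reference activator wells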
beta cell repl: inducers of MIN6 beta-cell proliferation, primary screen, ATP luminescence, uHTS | MIN6 cells proliferation, ATPlite luminescence, 48 h; cells starved in 0.2% serum; 100% = growth in 10% serum | proliferation, % at 10 µM | hit rate 0.29% among 330,000 | AID 2380, 2010;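 active = compounds whose signal lies at least 3.5 SD above the mean of all wells on their plate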;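 note: 0% = DMSO-treated cells in low-serum medium and 100% = 10% serum control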
Exocytosis inh: LAMP-1 surface exposure blockers, TALL-104 cells – cell-based, flow cytometry, MLPCN library, primary screen; AID 651702, 2012; TALL-104 LAMP-1 surface exposure; cells stimulated with thapsigargin and PMA; hit rate 0.66% among 360,000; inhibition, % at 10 µM;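 active = inhibition above about 55%, limit read from the data; inconclusive = no clear call, values can overlap the other calls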
GASC-1 inh: inhibitors of GASC-1 histone demethylase, primary screen, biochemical, fluorescence, DELFIA europium | Lysine-specific demethylase 4C (Homo sapiens), Q9H3R0 | hit rate 0.069% among 330,000 | GST-JMJD2C(1-420) H3K9me3 demethylation | inhibition, % at 2.35 µM;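 active = more than half of a compound's replicate wells show inhibition beyond 50%, single wells judged on their own value; inconclusive = some, but no more than half, of replicates pass 50% inhibition; inactive = no replicate passes 50% inhibition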;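 note: signal counts dimethyl H3K9 product captured on neutravidin plate; 0% = median of DMSO wells and 100% = 0.3 times that DMSO median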
Target sequence (Q9H3R0 1-420 limits assumed): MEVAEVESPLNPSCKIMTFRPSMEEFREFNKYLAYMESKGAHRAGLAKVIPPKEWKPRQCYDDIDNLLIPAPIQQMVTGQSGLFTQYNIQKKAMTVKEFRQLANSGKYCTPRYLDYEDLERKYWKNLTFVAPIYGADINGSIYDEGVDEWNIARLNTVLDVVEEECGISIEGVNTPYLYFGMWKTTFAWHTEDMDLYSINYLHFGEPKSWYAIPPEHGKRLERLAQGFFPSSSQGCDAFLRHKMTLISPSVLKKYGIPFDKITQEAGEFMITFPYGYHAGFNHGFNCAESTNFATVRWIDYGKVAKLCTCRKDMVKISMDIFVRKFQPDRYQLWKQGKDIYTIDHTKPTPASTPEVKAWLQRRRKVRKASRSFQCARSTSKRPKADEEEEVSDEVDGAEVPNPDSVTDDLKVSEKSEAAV
ALR inh: inhibitors of human ALR sulfhydryl oxidase, primary screen, biochemical, H2O2 detection, HRP-luminol luminescence, single point. AID 485317, 2010. FAD-linked sulfhydryl oxidase ALR (Homo sapiens), P55789. inhibition, % (no concentration beside the values). hit rate 3.8% among 290,000. purified ALR, DTT oxidation;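 active = mean replicate inhibition above about 79%, with every replicate also reaching it, limit read from the data; inconclusive = only one of the two criteria met; inactive = mean below limit and not every replicate reaching it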
Target sequence (P55789 whole entry, looked up): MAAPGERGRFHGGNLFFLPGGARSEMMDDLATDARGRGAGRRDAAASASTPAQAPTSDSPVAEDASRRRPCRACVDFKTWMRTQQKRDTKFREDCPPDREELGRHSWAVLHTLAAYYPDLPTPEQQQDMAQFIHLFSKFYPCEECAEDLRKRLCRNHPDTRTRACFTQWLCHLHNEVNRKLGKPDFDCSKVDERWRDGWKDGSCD
Active calls of the source: *; ? = inconclusive; / = no result given.

SMILES | PfM18AAP inh | SMARCA2 activ | beta cell repl | Exocytosis inh | GASC-1 inh | ALR inh
CCNC(=O)C1(C)CCCN(Cc2cccc3c(OC)cc(C(=O)OCC)cc23)C1 (configuration not stated) | / | -5 | / | 2 | / | /
COC(=O)C1CN(Cc2ccc(OC)cc2)CCS(=O)(=O)N1Cc1ccc(OC)cc1 (configuration not stated) | / | -3 | / | / | / | /
c1ccc2c(c1)CC(N1CCCCC1)c1ccccc1S2 (configuration not stated) | / | 3 | -4 | 13 | -13 | 1
COc1ccc(C(=O)O)cc1S(=O)(=O)Nc1ccc(N2CCCCC2)cc1 | / | 4 | 0 | 0 | 18 | 96*
Cc1ccc2[nH]c(-c3cccc(N)c3)cc2c1 | -3 | 4 | -5 | 2 | 10 | 98*
CCCc1ccc(-c2cc(N)n[nH]2)cc1 | -2 | 1 | -3 | -1 | -20 | 99*
CCCCCCCCNS(=O)(=O)CC1NCc2cc(OC)ccc21 (configuration not stated) | / | 1 | / | / | / | /
COC(=O)C1=C(C)N(Cc2ccccc2C(F)(F)F)C(=NCc2cc(OC)c(OC)c(OC)c2)NC1c1cccc(C(F)(F)F)c1 (configuration not stated) | / | -4 | / | / | / | /
Cc1cc(NCCCN2CCOCC2)n2nc(C)c(-c3ccc(F)cc3)c2n1 | 5 | -1 | 1 | 1 | -3 | 98*
Cc1nc2ncccn2c1-c1csc(Nc2cccc(C(=O)O)c2)n1 | 29* | 1 | -2 | -1 | 0 | 51
CC1=C(C(=O)N2CCCCCC2)CC(CC(=O)NCCCN(C)C)C(=O)N1CCCN1CCCC1=O (configuration not stated) | / | 5 | / | -9 | / | /
O=C(CCN1CCCCO1)N1CCCC(Nc2ccc(F)c(F)c2)C1 (configuration not stated) | -9 | -4 | 0 | -5 | 7 | 23
CCN(CC(=O)NCc1ccc(F)cc1)C(=O)/C=C/c1ccco1 | -7 | 0 | 4 | -2 | 5 | 88*
CNC(=O)C1Cc2c(-c3ccc4c(c3)OCO4)ccnc2O1 (configuration not stated) | / | 1 | / | 0 | / | /
CN(C)CCCn1c2c(c(SCC(=O)Nc3ccc4c(c3)OCO4)nc1=O)CCCC2 | / | 0 | 0 | 3 | -5 | ?
Nc1ccc2nc(SCC(=O)N3CCOCC3)sc2c1 | -8 | 3 | -3 | 1 | 4 | 99*
Fc1ccccc1-n1cc(-c2ccccc2)[nH]c1=S | 18 | 4 | -2 | -3 | 22 | 93*
CC(=O)c1ccc(OCC(O)CN2CCN(c3ccc(F)cc3)CC2)cc1 (configuration not stated) | -5 | -2 | 1 | -4 | -7 | 98*
N/C(=N\OC(=O)Cc1ccc([N+](=O)[O-])cc1)c1ccc([N+](=O)[O-])cc1 | 1 | 0 | 1 | 7 | -2 | 97*
COc1cc(C(=O)NN=C2c3ccccc3-c3ccccc32)cc(OC)c1OC | / | 0 | / | / | / | /
O=C(CSc1nc2ccccc2s1)NC1CCCC1 | 7 | -5 | -3 | 0 | -8 | 99*
Cc1cc(C)cc(OCC(C)CN2CCC(C(O)(c3ccccc3)c3ccccc3)CC2)c1 (configuration not stated) | / | -5 | / | / | / | /
Cc1cc(/C=C2\C(=N)N3N=CSC3=NC2=O)c(C)n1Cc1ccccc1 | 5 | 3 | -4 | 1 | 26 | 88*
Oc1ccc(/C(Cc2ccccn2)=N\Nc2ccccc2)c(O)c1 | 22 | 1 | -7 | 0 | 15 | 99*
CCn1nc(C)c(Br)c1C(=O)Sc1ccccc1Cl | 7 | -2 | -4 | 69* | -3 | /
SMILES | PfM18AAP inh | SMARCA2 activ | beta cell repl | Exocytosis inh | GASC-1 inh | ALR inh
COc1ccc(C2SCC(=O)N2Cc2ccccc2)cc1 (configuration not stated) | -6 | -1 | 2 | 1 | 2 | 81*
Cc1nc2sc(C(c3ccco3)N3CCN(c4ccccc4F)CC3)c(O)n2n1 (configuration not stated) | -2 | 1 | 0 | 0 | -7 | 2
COc1ccc(CN2C[C@H](COCc3ccccc3)Oc3cccc(F)c3S2(=O)=O)cc1 | / | 0 | / | / | / | /
CCCCCn1c(Br)nc2c1c(=O)n(CC(N)=O)c(=O)n2C | -8 | -2 | 1 | 9 | -29 | 92*
COc1ccc(Br)cc1-c1nc(CCl)cs1 | -7 | 1 | -6 | -1 | -1 | 95*
COC(=O)[C@]12C[C@H](CC(=O)NCC3CCCCC3)C(=O)N(Cc3ccccc3)C1=C[C@H](C(C)C)O[C@@H]2C1CC1 | / | -4 | / | / | / | /
CCc1nccn1CCC(=O)N1CCCC(Nc2ccc(F)cc2)C1 (configuration not stated) | -4 | 1 | 1 | 0 | 5 | 99*
COCCNC(=O)c1onc(CSc2ccc(C(C)C)cc2)c1C(=O)O | -5 | 1 | 1 | -6 | -1 | 89*
CC1CC(C)(C)NC(=S)N1CCC(=O)N1CCN(c2ccccc2)CC1 (configuration not stated) | 3 | -2 | -3 | -3 | 6 | ?
Cn1cc(C(c2ccccc2OCC(=O)O)c2cn(C)c3ccccc23)c2ccccc21 | 11 | 0 | 0 | -8 | -15 | 99*
COc1cc(/C=C(\C#N)C(=O)N2CCc3ccccc32)ccc1O | 4 | 1 | 0 | 0 | 5 | 100*
CCc1ccc(CNc2ccc3c(c2)ncn3C(C)(C)C)cc1 | 13 | -1 | -5 | -4 | 20 | 75
CCCOc1ccc(Br)cc1CSC(=N)N | -6 | -6 | -6 | 6 | -3 | -56
Cc1noc(NS(=O)(=O)c2ccc(N/C=C\C(=O)c3ccccc3)cc2)c1C | -7 | 4 | 1 | -2 | -32 | 13
Cc1cc(-c2c(C)[nH]n(-c3ccccc3)c2=O)n[nH]1 | -5 | -2 | 1 | 0 | -5 | 81*
Cc1ccc(CN2CCCCC(NC(=O)Nc3ccccc3-c3ccccc3)C2=O)cc1 (configuration not stated) | / | -4 | / | / | / | /
Cc1ccc(S(=O)(=O)N2CCOC2CNC(=O)C(=O)NCCc2ccc(S(N)(=O)=O)cc2)cc1 (configuration not stated) | 1 | -5 | 2 | 2 | 61* | -3
CC(=O)Nc1ccc(S(=O)(=O)Nc2ccc(N3CCOCC3)cc2)cc1 | 10 | 1 | -3 | -1 | 3 | 82*
CC1(C)Cc2nc3sc(C(=O)NCCO)c(N)c3cc2CO1 | 31* | 1 | -3 | 0 | -3 | 1
COc1cccc(CC(=O)N2CCN(C(=O)C(=O)c3ccc(OC)c(OC)c3)CC2)c1 | / | -4 | / | / | / | /
O=c1[nH]c2cc([N+](=O)[O-])ccc2c2ccccc12 | / | -1 | / | 1 | / | /
S=c1[nH]nc(-c2ccccn2)n1/N=C/c1ccc(-c2ccccc2Cl)o1 | 6 | -2 | -1 | 1 | -7 | 97*

Source: PubChem
